Screening results: PubChem BioAssay, National Center for Advancing Translational Sciences (NCATS)
Pol kappa inh-1: qHTS for Inhibitors of Polymerase Kappa; purified Pol kappa, fluorescent DNA synthesis assay, 10 min; Potency, µM (doses to about 107 µM), most hits filed as inhibitors; 0.53% of 400,000 active; AID 588579, 2011
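50 nM final substrate added after 15 min RT preincubation of 10 nM Pol kappa with compound; fluorescence read at 0 and 10 min.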
WRN inhibitor: qHTS for Inhibitors of WRN Helicase; Bifunctional 3'-5' exonuclease/ATP-dependent helicase WRN (Homo sapiens), Q14191; WRN helicase unwinding, fluorescent forked duplex, kinetic; Potency, µM (highest dose often 114 µM), usual class: inhibitors; 0.46% of 360,000 active; note: nearly all actives have a fitted effect of over 55% in size
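Enzyme (20 nM final) and test compound sit together 15 min at room temperature before substrate addition. Substrate is a single-forked duplex oligonucleotide (100 nM) labelled with fluorophore and quencher, with 2 mM ATP; helicase unwinding raises red fluorescence, read kinetically.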
FEN1 inh: qHTS Assay for the Inhibitors of Human Flap endonuclease 1 (FEN1) | Recombinant FEN1 flap cleavage, fluorescence, 15 min | 0.35% of 390,000 active | Potency, µM (titrated, usually from 114 µM), hits mostly inhibitors | AID 588795, 2011; note: nearly all actives have a fitted effect of over 65% in size
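FEN1 at 10 nM preincubated with compounds 15 min at room temperature, then flap DNA substrate added at 50 nM final. Signal read at 0 and 15 min; concentration-response fitted with four-parameter Hill equation.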
Pol iota inh: qHTS for Inhibitors of Polymerase Iota | Potency, µM (doses to about 115 µM), hits mostly inhibitors | 1% of 390,000 active | Pol iota fluorescent replication assay, 10 min
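Pol iota at 10 nM preincubated 15 min with compounds at room temperature; reaction started with fluorescent substrate, 50 nM final. Fluorescence read kinetically at 0 and 10 min; buffer-only wells as negative control.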
POLB inh: qHTS Assay for Inhibitors of DNA Polymerase Beta. P06746. Pol beta primer extension/strand displacement, fluorescence kinetic. Potency, µM (titrated, usually from 114 µM), most hits filed as inhibitors. 1.3% of 340,000 active
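Human Pol beta at 10 nM; strand-displacement substrate 50 nM final. Compound exposure 15 min at room temperature before start, reaction 10 min at room temperature.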
Pol eta inh-1: qHTS for Inhibitors of Polymerase Eta | DNA polymerase eta (Homo sapiens), Q9Y253 | recombinant Pol eta, fluorescent DNA replication assay | Potency, µM (highest dose often 114 µM), actives largely listed as inhibitors | 1.2% of 390,000 active | AID 588591, 2011
Target sequence (Q9Y253 whole entry, looked up): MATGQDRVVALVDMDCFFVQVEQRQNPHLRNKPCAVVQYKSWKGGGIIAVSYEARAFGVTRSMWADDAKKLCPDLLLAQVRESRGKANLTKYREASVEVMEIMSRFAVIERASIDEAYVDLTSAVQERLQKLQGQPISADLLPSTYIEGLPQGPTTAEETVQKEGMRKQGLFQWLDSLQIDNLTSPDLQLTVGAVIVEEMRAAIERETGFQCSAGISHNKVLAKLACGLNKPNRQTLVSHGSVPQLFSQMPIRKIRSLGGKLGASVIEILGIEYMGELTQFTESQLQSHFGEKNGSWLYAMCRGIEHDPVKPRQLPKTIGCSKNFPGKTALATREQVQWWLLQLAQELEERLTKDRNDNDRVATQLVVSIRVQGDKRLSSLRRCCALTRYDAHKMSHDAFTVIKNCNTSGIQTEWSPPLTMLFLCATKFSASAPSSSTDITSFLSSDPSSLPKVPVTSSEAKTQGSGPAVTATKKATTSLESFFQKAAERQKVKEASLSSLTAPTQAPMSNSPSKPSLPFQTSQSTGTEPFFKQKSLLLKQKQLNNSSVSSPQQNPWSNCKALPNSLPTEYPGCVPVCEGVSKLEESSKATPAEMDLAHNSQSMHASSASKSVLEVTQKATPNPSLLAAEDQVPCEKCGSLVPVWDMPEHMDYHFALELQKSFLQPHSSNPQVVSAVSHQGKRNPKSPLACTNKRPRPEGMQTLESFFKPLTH
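Pol eta (10 nM) was preincubated with compounds for 15 min at room temperature, after which fluorescent replication substrate (50 nM final) was added to start the reaction. Fluorescence was read kinetically at 0 and 10 min.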
POLI cherry-pick: qHTS for Inhibitors of Polymerase Iota: Confirmatory Assay for Cherry-picked Compounds; shares compounds with Pol kappa inh-1; Pol iota primer extension, TAMRA/BHQ fluorescence; Potency, µM, hits mostly inhibitors; 77% of 1,500 active; AID 720496, 2013
Pol kappa inh-2: qHTS for Inhibitors of Polymerase Kappa: Confirmatory Assay for Cherry-picked Compounds; shares compounds with Pol eta inh-1; purified Pol-kappa, fluorescent strand-displacement substrate; Potency, µM, most hits filed as inhibitors; 76% of 920 active; AID 720501, 2013
Pol eta inh-2: qHTS for Inhibitors of Polymerase Eta: Confirmatory Assay for Cherry-picked Compounds. Potency, µM, most hits filed as inhibitors. AID 720502, 2013. Pol eta primer extension, TAMRA/BHQ fluorescence, 10 min. shares compounds with Pol eta inh-1. 64% of 2,600 active
Each line names hits and unclear results; the compound was inactive in the other large screens (follow-up assays come after a bar, where shown); ! = not active in a repeat. Compounds with a hit are over-represented: about 2.4% of the library has one in this group of screens. Calls come from the whole dose curve; as a rule, active = well fitted curve in the direction sought with a large enough effect; inconclusive = small, poorly fitted or top-dose-only effect, or another doubt; inactive = no such curve, though single readings can be large; an effect the other way counts as inactive or inconclusive.

CC(C)c1ccc(NS(=O)(=O)c2ccc3[nH]cc(C(=O)NCCc4ccccc4)c(=O)c3c2)cc1	POLB inh inconclusive (no result: WRN inhibitor)
CCC(=O)Nc1ccc(CC)cc1-c1nc2ccccc2n(CC(=O)Nc2cccc(Cl)c2)c1=O	none (no result: WRN inhibitor)
CC(=O)Nc1ccc2c(COC(=O)CC3Sc4ccccc4NC3=O)cc(=O)oc2c1 (stereo not drawn)	Pol kappa inh-1 35µM, WRN inhibitor inconclusive, Pol iota inh inconclusive, POLB inh 7.9µM, Pol eta inh-1 20µM | POLI cherry-pick 60 | Pol eta inh-2 48
Cc1ccccc1NC(=O)c1sc2nc3c(c(-c4ccco4)c2c1N)CCC3	Pol iota inh inconclusive, Pol eta inh-1 inconclusive
O=C(N=Nc1c(O)[nH]c2ccccc12)c1cc(-c2cccs2)[nH]n1	FEN1 inh inconclusive, Pol iota inh inconclusive, POLB inh inconclusive, Pol eta inh-1 56µM | POLI cherry-pick 67 | Pol kappa inh-2 inconclusive
CC1=C(C(=O)Nc2ccccc2C)C(c2ccc[nH]2)n2ncnc2N1 (stereo not drawn)	Pol kappa inh-1 32µM, FEN1 inh inconclusive, Pol iota inh 22µM, POLB inh 40µM, Pol eta inh-1 8.9µM (no result: WRN inhibitor) | POLI cherry-pick 21 | Pol eta inh-2 30
COc1ccccc1-c1cc(NC(=O)COc2ccccc2Cl)n(-c2ccccc2)n1	none (no result: WRN inhibitor)
O=C(NCc1ccco1)c1ccc([N+](=O)[O-])o1	Pol kappa inh-1 inconclusive, WRN inhibitor inconclusive, Pol iota inh 10µM, POLB inh 13µM, Pol eta inh-1 40µM | POLI cherry-pick 42 | Pol eta inh-2 54
Cc1ccc(Cl)cc1NC(=O)c1ccc2nc(CCc3ccccc3)oc2c1	none (no result: WRN inhibitor)
O=C(O)C1Oc2cc3ccccc3cc2O1	Pol iota inh 28.2µM, POLB inh 7.94µM, Pol eta inh-1 17.8µM | POLI cherry-pick 75.2 | Pol kappa inh-2 8.44 | Pol eta inh-2 47.8
O=c1c2sc3ccccc3c2n(Cc2ccccc2F)c(=O)n1CCc1ccccc1	none (no result: WRN inhibitor)
Cc1ccc(-c2nnc(SCC(=O)NC(C)(C)C)nc2-c2ccc(C)cc2)cc1	POLB inh inconclusive (no result: WRN inhibitor)
Cn1c(SCC(=O)Nc2nncs2)nnc1C1CC1	Pol kappa inh-1 inconclusive, WRN inhibitor inconclusive, Pol iota inh inconclusive, POLB inh 6.3µM, Pol eta inh-1 22µM | POLI cherry-pick 38 | Pol eta inh-2 30
O=C(COc1ccccc1)Nc1ccccc1F	none
CCCCC1=CC2=C(c3ccco3)C(=O)C(C)(OC(=O)c3ccc(OC)cc3)C(=O)C2=CN1CC(C)C (stereo not drawn)	none
O=C(Nc1ccc(NC(=O)c2ccco2)c(Cl)c1)c1ccc2c(c1)OCCO2	Pol kappa inh-1 inconclusive, WRN inhibitor inconclusive, Pol iota inh inconclusive, POLB inh inconclusive, Pol eta inh-1 inconclusive | POLI cherry-pick inconclusive
CCOC(=O)c1ccc(NC(=O)C2CCCN(c3ccc(Sc4ccc(C)cc4)nn3)C2)cc1 (stereo not drawn)	none (no result: WRN inhibitor)
CC(=O)N1CCC2(CC1)CCN(c1ccccc1)CC2	none (no result: WRN inhibitor, FEN1 inh, Pol iota inh, POLB inh, Pol eta inh-1)
Cc1ccc(C(=O)NCCN(C)C)c(C)c1	none
COc1cc2cc(Oc3ccc4ccc(=O)oc4c3)c(=O)oc2cc1OC1OC(COC(=O)CC(C)(O)CC(=O)O)C(O)C(O)C1O (stereo not drawn)	Pol kappa inh-1 inconclusive, Pol iota inh 50µM, POLB inh inconclusive, Pol eta inh-1 35µM | POLI cherry-pick 67 | Pol eta inh-2 48
CCN(c1ccc(OC)cc1)S(=O)(=O)c1ccc2c(c1)CCN2C(=O)CCC(=O)O	none
Cc1cccc(C(=O)Nc2nnc(S(=O)(=O)N3CCCc4ccccc43)s2)c1	Pol eta inh-1 inconclusive (no result: WRN inhibitor)
Cc1cccc(CNC(=O)CCCN2C(=O)c3cccnc3Oc3ccccc32)c1	none (no result: WRN inhibitor)
CCC1Oc2ccccc2N(CC(=O)NCc2ccccc2)C1=O (stereo not drawn)	none (no result: WRN inhibitor)
O=c1oc2ccccc2c2oc3cc(O)c(O)cc3c12	Pol kappa inh-1 5µM, WRN inhibitor 45µM, FEN1 inh 45µM, Pol iota inh 3.2µM, Pol eta inh-1 4.5µM | POLI cherry-pick 21 | Pol kappa inh-2 67 | Pol eta inh-2 21
N#Cc1c(SCC(=O)Nc2nccs2)sc2c(O)cc(=O)[nH]c12	Pol kappa inh-1 45µM, WRN inhibitor 56µM, FEN1 inh 45µM, Pol iota inh 13µM, POLB inh 8.9µM, Pol eta inh-1 14µM | POLI cherry-pick 47 | Pol kappa inh-2 17 | Pol eta inh-2 30
COC(CNC(=O)C1CCN(S(=O)(=O)c2ccc3nc4c(c(C(=O)O)c3c2)CC(C)CC4)CC1)OC (stereo not drawn)	Pol kappa inh-1 inconclusive, Pol iota inh inconclusive, Pol eta inh-1 14µM | POLI cherry-pick 21 | Pol eta inh-2 5.4
Cc1c(C(=O)O)cccc1-n1c(C)cc(C=O)c1C	Pol kappa inh-1 inconclusive, Pol iota inh 25µM, POLB inh 16µM, Pol eta inh-1 6.3µM | POLI cherry-pick 30 | Pol eta inh-2 19
O=C(O)/C(=C\c1ccc(F)cc1)c1ccc(-c2ccccc2)cc1	POLB inh inconclusive
O=[N+]([O-])c1ccc(C=NNC(=S)NN=Cc2ccc([N+](=O)[O-])cc2)cc1	Pol kappa inh-1 25µM, WRN inhibitor 56µM, FEN1 inh inconclusive, Pol iota inh 14µM, Pol eta inh-1 inconclusive (no result: POLB inh) | POLI cherry-pick 19 | Pol kappa inh-2 17 | Pol eta inh-2 43
C=CCn1c(COc2cccc(C)c2)nnc1SCC(=O)c1c(N)n(C)c(=O)n(C)c1=O	none (no result: POLB inh)
Cc1cc(C=O)c(C)n1-c1cccc(C(=O)O)c1	Pol kappa inh-1 79µM, Pol iota inh 18µM, POLB inh 14µM, Pol eta inh-1 4µM | POLI cherry-pick 34 | Pol eta inh-2 21
COc1ccc(-c2noc(-c3ccc(N4CCOCC4)c([N+](=O)[O-])c3)n2)cc1OC	none (no result: WRN inhibitor)
COc1cc(/C=C2\C(=O)NN(c3ccccc3)C2=O)cc([N+](=O)[O-])c1O	Pol kappa inh-1 inconclusive, WRN inhibitor inconclusive, FEN1 inh inconclusive, Pol iota inh 13µM, POLB inh 13µM, Pol eta inh-1 13µM | POLI cherry-pick 38 | Pol eta inh-2 27
